The values below come from PubChem BioAssay (EPA / NIEHS).

Structures are written as SMILES. Calls of active or inactive are those of the source. Rule for the calls: active = hit-call score of the fitted dose curve at least 0.9, where 1 is the maximum; inactive = score below 0.9.

Read-out in this test: Vascular endothelial growth factor receptor 2 (Homo sapiens) (UniProt P35968)
Description: BSK_4H_VEGFRII: BioMAP Diversity Plus: 4H Assay for Vascular endothelial growth factor receptor 2 (VEGFR2) Biomarker Activity (AID 2283031). As to conditions: primary human endothelial cells (HUVEC); actives raise or lower the signal. The protocol: BSK_4H is a cell-based, multiplexed-readout assay that uses umbilical vein endothelium, a human vascular primary cell, with measurements taken at 24 hours after chemical dosing in a 96-well plate.BSK_4H_VEGFRII is an assay component measured in the BSK_4H assay. It measures VEGFRII antibody related to regulation of gene expression using ELISA technology.Data from the assay component BSK_4H_VEGFRII was analyzed into 1 assay endpoint. This assay endpoint, BSK_4H_VEGFRII, was analyzed with bidirectional fitting relative to DMSO as the negative control and baseline of activity. Using a type of binding reporter, gain or loss-of-signal activity can be used to understand changes in the signaling as they relate to the gene KDR. Furthermore, this assay endpoint can be referred to as a primary readout, because this assay has produced multiple assay endpoints where this one serves a signaling function. To generalize the intended target to other relatable targets, this assay endpoint is annotated to the kinase intended target family, where the subfamily is receptor tyrosine kinase.
The levels of cell surface (or secreted, indicated by the prefix "s") biomarker endpoints were measured by ELISA. Overt cytotoxicity to cells in confluent adherent cultures (all systems other than the BT system) was assessed by measuring total protein levels using sulforhodamine B (SRB) staining in parallel cultures at the time of biomarker measurements, indicated as SRB endpoints. For proliferation assays for adherent cell types, individual cell types are cultured at sub-confluence and relative cell numbers quantified by SRB staining at time points optimized for each system (48 h: 3C and CASM3C systems; 72 h: BT and HDF3CGF systems; 96 h: SAg system). SRB was performed by staining cells with 0.1% SRB after fixation with 10% TCA and reading wells at 560 nm.Viability and proliferation of PBMC (T cells) was quantified by Alamar Blue reduction for the SAg and BT systems. For PBMC viability (referred to as PBMC Cytotoxicity within the assay endpoint names), cells were plated (75,000/well in a 96-well plate) and then chemical samples added for 1 h before addition of activators, SEB and TSST-1 (20 ng/mL final concentration each). Cells were incubated for 90 h. Then, Alamar Blue (20 uL/well) (Invitrogen, Cat DAL1100) was added for 6 h, and the plates were read with a fluorescence microplate reader at 546/580 nm (excitation/emission). For PBMC proliferation, cells were plated and activated as above but incubated for only 16 h prior to addition of Alamar Blue. Plates were read after 6 h.
Regarding `CNC(=O)N(C)c1nnc(C(C)(C)C)s1`, the result was inactive.
`CCOc1cc(C(C)(C)C)ccc1C1COC(c2c(F)cccc2F)=N1` (stereo not given): the AC50 (in general, the concentration giving half of the maximal activity seen) is 22.8 µM (active).
As for `CCOc1nc(F)cc2nc(S(=O)(=O)Nc3c(Cl)cccc3Cl)nn12`, the outcome was inactive.
Same read-out and setting: with `COc1cc(OC)nc(NC(=O)NS(=O)(=O)c2ncccc2OCC(F)(F)F)n1` the entry was “inactive”; with `CC(C)NC(=O)N1CC(=O)N(c2cc(Cl)cc(Cl)c2)C1=O`, “inactive”.
On the same count and under the same terms, the value for `CO/N=C(/C1=NOCCO1)c1ccccc1Oc1ncnc(Oc2ccccc2Cl)c1F` was “inactive”.
Still for that read-out and setting: with `CSC(=O)c1c(C(F)F)nc(C(F)(F)F)c(C(=O)SC)c1CC(C)C` the entry was “inactive”.
For `O=c1n(Cl)c(=O)n(Cl)c(=O)n1Cl`, the outcome was inactive.
Take `OC(c1ccc(Cl)cc1)(c1ccc(Cl)cc1)C(Cl)(Cl)Cl`: the concentration at half-maximal activity (AC50) is 20 µM (active).
For the compound `C=CCOC(=O)C(C)(C)OC(=O)c1cc(-n2c(=O)cc(C(F)(F)F)n(C)c2=O)ccc1Cl`, the outcome was inactive.
On the same count and under the same terms, the value for `CCCN(CC)CC1COC2(CCC(C(C)(C)C)CC2)O1` (stereo not given) was “inactive”; that for `Cc1cnc(C2=NC(C)(C(C)C)C(=O)N2)c(C(=O)O)c1` (stereo not given) was “inactive”; that for `O=P(O)(O)CCCl` was “inactive”.
The same measure, in the same setting: with `CCC(C)n1c(=O)[nH]c(C)c(Br)c1=O` (stereo not given) the entry was “inactive”.
On the same count and under the same terms, the value for `CC1(C)C(C=C(Cl)Cl)C1C(=O)OC(C#N)c1cccc(Oc2ccccc2)c1` (stereo not given) was “inactive”.
For the compound `CCN(CC)c1nc(C)cc(OP(=S)(OC)OC)n1`, the outcome was inactive.
The same measure, in the same setting: with `COP(=S)(OC)SCn1nnc2ccccc2c1=O` the entry was “inactive”; with `CN/C(=N\[N+](=O)[O-])NCc1cnc(Cl)s1`, “inactive”; with `COc1cc(Cl)c(OC)cc1Cl`, “inactive”.
Consider `CNC(=O)Oc1cccc2ccccc12`, for which the outcome was inactive.
The same measure, in the same setting: the value for `CC(C)N1C(=O)c2ccccc2NS1(=O)=O` was “inactive”.
As to `CCSC(=O)N1CCCCCC1`, the result was inactive.
The same measure, in the same setting: with `Nc1c(Cl)c(F)nc(OCC(=O)O)c1Cl` the entry was “inactive”.
For the compound `CCOP(=O)(OCC)Oc1nc(Cl)c(Cl)cc1Cl`, the result was inactive.
On to `O=C1C2CC=CCC2C(=O)N1SC(Cl)(Cl)Cl` (stereo not given), for which the result was inactive.
Turning to `CC(C)Oc1cccc(NC(=O)c2ccccc2C(F)(F)F)c1`, the outcome was inactive.
Turning to `O=C(O)c1c(Cl)ccc2cc(Cl)cnc12`, the result was inactive.
The same measure, in the same setting: with `CC(C)Nc1nc(Cl)nc(NC(C)C)n1` the entry was “inactive”; with `CCNP(=S)(OC)O/C(C)=C/C(=O)OC(C)C` (stereo not given), “inactive”.
As for `Cc1nc(N(C)C)nc(OC(=O)N(C)C)c1C`, the result was inactive.
In the case of `COP(=S)(OC)Oc1ccc([N+](=O)[O-])c(C)c1`, the outcome was inactive.
Still for that read-out and setting: the value for `N#Cc1c[nH]cc1-c1cccc2c1OC(F)(F)O2` was “inactive”; that for `C=C(C)CN(CC)c1c([N+](=O)[O-])cc(C(F)(F)F)cc1[N+](=O)[O-]` was “inactive”; that for `N#CN=C1SCCN1Cc1ccc(Cl)nc1` was “inactive”.
As to `Nc1cnn(-c2ccccc2)c(=O)c1Cl`, the result was inactive.
The same measure, in the same setting: the value for `Cc1cc(C)nc(Nc2ccccc2)n1` was “inactive”; that for `COCc1cnc(C2=NC(C)(C(C)C)C(=O)N2)c(C(=O)O)c1` (stereo not given) was “inactive”.
The same measure, in the same setting: with `Clc1nc(Cl)nc(Nc2ccccc2Cl)n1` the entry was “inactive”; with `COc1ccc(-c2ccccc2)cc1NNC(=O)OC(C)C`, “inactive”.
As for `CN=C=S`, the outcome was inactive.
